Test results taken from PubChem BioAssay AID504845 (National Center for Advancing Translational Sciences (NCATS), 2011).
The campaign covered roughly 390,000 compounds. About 150 (0.038%) were called active. Roughly 3% stayed inconclusive and do not appear here. Calls follow the shape of the dose curve; as a rule, active = well fitted inhibition curve with a large enough effect; inconclusive = small, poorly fitted or top-dose-only effect; inactive = no such curve, though single readings can be large or run the other way. The list comes from a sample in which actives are over-represented; it also holds similar structures and randomly drawn compounds.

target: Regulator of G-protein signaling 4 (Homo sapiens) (UniProt P49798); assay: Inhibitors of Regulator of G Protein Signaling (RGS) 4: qHTS; settings: Transcreener GDP fluorescence polarization, RGS4-accelerated GTP hydrolysis; series mostly up to 114 µM; activity change, negative = inhibition: at the top concentration; also: nearly all actives have a fitted effect of over 75% in size
Excerpt: G-protein-coupled receptors (GPCRs) are well-established targets for drug discovery and development. Members of the "regulator of G-protein signaling" (RGS)-protein superfamily have recently emerged as critical modulators of specific GPCR signaling pathways. […] Combining specific RGS domain inhibitors with existing GPCR agonists should potentiate cellular responses and could also increase the specificity of action of existing therapeutics. Small molecule modulators of RGS domain activity should also have clinical utility in inhibiting or potentiating the actions of endogenous GPCR agonists. In particular, the diversity of RGS proteins with highly localized and dynamically regulated distributions in the human brain makes this family of proteins attractive targets for pharmacotherapy of central nervous system (CNS) disorders such as Parkinson's disease, schizophrenia, and anxiety.
This assay was used to screen the NIH Molecular Libraries Small Molecule Repository (MLSMR) in order to identify a small molecule that inhibits RGS4.
NIH Chemical Genomics Center [NCGC]
NIH Molecular Libraries Probe Centers Network [MLPCN]
Assay Submitter (PI): David Siderovski, University of North Carolina Chapel Hill (School of Medicine)
Two microliters of 500nM (2x working concentration) is dispensed into black medium-binding solid-bottom Kalypsys plates. Then with the Kalypsys pintool 23nl of control and compounds are transferred; the control compound is […] CCG-4986 (working concentration). After a 10 minute incubation at room temperature 2ul of antibody is added with the Kalypsys dispenser; (-)RGS4/Transcreener GDP solution in columns 3 and 4 which consisted of 10nM (2x working concentration) Alexa633, 20uM GTP, and 20 ug/ml GDP antibody and (+)RGS4/Transcreener GDP solution in columns 1,2, and 5 to 48 which consists of 900nM RGS4 (2x working concentration), 10nM Alexa633, 20 ug/ml GDP antibody. The plate is centrifuged at 1000 RPM for 15 seconds to remove any possible bubbles and then incubated for 5 minutes at ambient room temperature. An initial fluorescent polarization read (620 nm/688 nm) is performed on the Envision before the plate is incubated for 90 minutes at 30 deg C at a relative humidity of 80%. The plate is once more centrifuged at 1000 RPM for 15 seconds and another Envision fluorescent polarization (620 nm/688 nm) read is carried out.
% is scaled to controls: 0 for no effect and ±100 for the full control effect.

Sequence of Regulator of G-protein signaling 4 (Homo sapiens) (P49798 whole entry, looked up, the tested form may be a part): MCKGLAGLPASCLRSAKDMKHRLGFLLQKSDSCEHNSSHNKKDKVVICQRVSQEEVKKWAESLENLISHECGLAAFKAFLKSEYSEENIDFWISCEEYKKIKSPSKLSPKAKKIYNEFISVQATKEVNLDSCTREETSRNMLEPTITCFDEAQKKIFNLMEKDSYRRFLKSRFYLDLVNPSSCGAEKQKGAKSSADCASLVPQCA

Activity change, negative = inhibition, inactive:
COc1ccc(CNC(=O)c2cc3c(=O)[nH]c4ccccc4c3s2)cc1 -9.46%, Cc1ccc(F)cc1S(=O)(=O)N1CCC(c2nc3ccccc3s2)CC1 -18.9%, COc1ccc(OC)c(NC(=O)C2CCCN(S(=O)(=O)c3ccc4c(c3)CCCC(=O)N4)C2)c1 (stereo unspecified) -0.356%, CC(=O)c1cccc(NC(=O)CSc2nc3c(c(=O)[nH]2)CCC3)c1 16.8%, COc1ccc(CCn2c3c(c(=O)[nH]c2=S)CN(C(C)C)CN3)cc1OC -5.94%, Cc1cc(C)cc(NC(=O)c2cnc3sc(N4CCCC4)nn3c2=O)c1 -12.1%, CC(C)NC[C@H](O)c1ccc2ccccc2c1 -510% [at 56.9 µM, above what the read-out allows, likely interference], CC(C)(C)c1ccc(C(=O)N2CCC(c3nc(-c4ccc(S(=O)(=O)N5CCCC5)cc4)no3)CC2)cc1 7.58%, COc1ccccc1C(=O)NCCn1cc(SCc2ccccc2Cl)c2ccccc21 7.87%, COc1ccc2ncc3c(-c4ccc(C)c(C)c4)nn(CC(=O)NC4CCCC4)c3c2c1 26.8%, S=C(Nc1ccc(Cl)cc1Cl)N1CCCC1 17.2%, OC[C@@H]1O[C@H](n2cnc3c(SCc4ccccc4)ncnc32)[C@H](O)[C@H]1O -4.78%, C=C1CCN(C(CC(C)C)C(=O)NCc2cc(OC)c(OC)c(OC)c2)S(=O)(=O)c2ccccc21 (stereo unspecified) -6.11%, CC(C)NC(=O)C1CCC(Cn2c(=O)c3sccc3n(Cc3ccc(F)cc3)c2=O)CC1 (stereo unspecified) 11.4%, CC(C)c1ccc2oc(-c3cc(NC(=O)c4cccs4)ccc3Cl)nc2c1 -15%, CCCc1nn2c(=O)cc(COC(=O)c3ccc(NC(=O)COc4ccc(F)cc4)cc3)nc2s1 18.8%, Cc1ccc(SCC(=O)Nc2ccc3oc(-c4ccccc4C)nc3c2)cc1 -0.0912%, COC(=O)c1cccc(Cn2nnc3sc4c(c3c2=O)CCC(C(C)(C)C)C4)c1 (stereo unspecified) -10.7%, COc1cccc(CNC(=O)c2ccc3c(c2)N(Cc2ccc(C(F)(F)F)cc2)C(=O)c2ccccc2S3)c1OC 20.4%, CCCCCCn1nnc2sc(-c3ccccc3)cc2c1=O -27.4%, CCc1ccccc1NC(=O)N1CCC2(CC1)Oc1ccccc1C(=O)N2Cc1ccccc1F 13.5%, CCN(CC)c1nc(C#N)nc(OC)n1 23.2%, Oc1ccc(Cl)cc1C1C=C(c2ccc3c(c2)OCO3)NC(c2ccc(F)c(Br)c2)N1 (stereo unspecified) -52.5%, COc1cc(CN(CC2CCCO2)C(=O)c2ccccc2F)cc(OC)c1OC (stereo unspecified) -2.76%, COc1ccc(Cl)cc1NC(=O)C(C)Sc1nc2c(c(=O)[nH]1)CCCC2 (stereo unspecified) 30.7%, CN(C)c1cc2c(Nc3ccc4c(cnn4Cc4ccccc4)c3)ncnc2cn1 -0.133% [at 56.9 µM]
